High-throughput results deposited in PubChem BioAssay by National Center for Advancing Translational Sciences (NCATS).
An excerpt weighted towards active compounds, which were near 21% of everything screened.
Shiga toxin inh: A qHTS for Small Molecule Inhibitors of Shiga Toxin; inhibition, % at 38.7 µM; 9.2% of 290,000 active; Vero cells, Shiga toxin protein synthesis inhibition reporter; in the data active means inhibition mostly above about 28%, no sharp cut-off; inactive means mostly below about 43%; further: 0% is about no effect
SARS PLP yeast: qHTS of Yeast-based Assay for SARS-CoV PLP; Potency, µM (highest dose often 32.9 µM), for inactives: at the top dose activity, positive = growth rescue, hits mostly activators; 0.19% of 330,000 active; AID 485353, 2010; S. cerevisiae expressing SARS-CoV PLpro, growth rescue; calls by dose curve; further: potency means the concentration at half of the fitted maximal effect; 0% is about no effect; nearly all actives have a fitted effect of over 55% in size
Pf growth 96h: Primary qHTS for delayed death inhibitors of the malarial parasite plastid, 96 hour incubation; P. falciparum luciferase reporter growth, 96 h; AID 504834, 2011; 6.9% of 320,000 active; Potency, µM (titrated, usually from 28.7 µM), without a hit: top-dose activity change, negative = inhibition, most hits filed as inhibitors; further: potency means the concentration at half of the fitted maximal effect; on the % scale 0 is the no-effect control and ±100 the full control effect
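Parasite growth measured via integrated firefly luciferase reporter in P. falciparum. Infected erythrocytes at 2% hematocrit, 0.05% parasitemia final were treated 96 hours at 37 C under 5% CO2, and luminescence was read.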
NS1 function inh: qHTS Assay for Inhibitors of Influenza NS1 Protein Function | Potency, µM (series often up to 46.1 µM), for the others: at the top dose activity, positive = more growth | AID 2326, 2010 | 0.4% of 270,000 active; calls by dose curve; further: potency means the concentration at half of the fitted maximal effect; actives are rising curves; nearly all actives have a fitted effect of over 50% in size
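Growth recovery, yeast-based: influenza A NS1 expressed in S. cerevisiae causes slow growth, and suppressors are detected by OD600. The parent strain without NS1 is used as positive control.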
CHX counter: Cycloheximide Counterscreen for Small Molecule Inhibitors of Shiga Toxin | cell reporter, cycloheximide protein synthesis inhibition counterscreen | max response, % | 12% of 300,000 active; in the data active means max response mostly above about 13%, no sharp cut-off; inactive means mostly below about 14%; further: read at 38.3 µM for the half of the compounds with a filed dose; 0% is about no effect
Pf growth 48h: Primary qHTS for delayed death inhibitors of the malarial parasite plastid, 48 hour incubation; P. falciparum luciferase growth in erythrocytes, 48 h; Potency, µM (doses to about 28.7 µM), without a hit: top-dose activity change, negative = inhibition, actives largely listed as inhibitors; 5.9% of 310,000 active; AID 504832, 2011; further: potency means the concentration at half of the fitted maximal effect; on the % scale 0 is the no-effect control and ±100 the full control effect
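Erythrocytes infected with P. falciparum carrying an integrated firefly luciferase reporter (2% hematocrit, 0.1% parasitemia final) were exposed to compounds in RPMI 1640 with 0.5% Albumax at 37 C, 5% CO2. Growth inhibition was scored as reduced luminescence.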
* = called active by the depositor; ! = not active in a repeat. Unless noted, the call rests on the fitted dose curve; in most records, active means well fitted inhibition curve with a large enough effect; inconclusive means small, poorly fitted or top-dose-only effect, or another doubt; inactive means no such curve, though single readings can be large or run the other way.

`Cc1sc2ncnc(OCC(=O)N3CCN(S(=O)(=O)c4ccc(Cl)cc4)CC3)c2c1C` gave Shiga toxin inh 13.7, SARS PLP yeast -0.1%, Pf growth 96h 23.3%, NS1 function inh 3.8%, CHX counter 10.1* and Pf growth 48h inconclusive.
Screening CC(=O)Nc1cccc(C(=O)/C=C/c2ccc(N(C)C)cc2)c1 returned Shiga toxin inh 76.0*, SARS PLP yeast -12.3%, Pf growth 96h 104.5%, NS1 function inh 24.8%, CHX counter 41.9* and Pf growth 48h 118.1%.
`COc1ccc(-c2c(C)[nH]n3c(=O)c(Cc4ccccc4)c(C)nc23)cc1` gave Shiga toxin inh 8.0, SARS PLP yeast 14.7%, Pf growth 96h 48.9%, NS1 function inh 6.0%, CHX counter 1.3 and Pf growth 48h inconclusive.
`Cc1ccc(OCC(=O)Nc2ccc(Cl)cc2)c([N+](=O)[O-])n1` gave SARS PLP yeast 3.2%, Pf growth 96h 318.0% and Pf growth 48h 407.8%.
Cc1nn(CCC#N)c(NC(=O)c2ccc(Cl)cc2Cl)c1P(=O)(Nc1ccc([N+](=O)[O-])cc1)N1CCOCC1 (stereo not drawn) was read as Shiga toxin inh -18.3, SARS PLP yeast 2.2%, NS1 function inh -9.9%, CHX counter 11.9 and Pf growth 48h 8.28µM*.
For Cc1csc(NC(=O)CCC(=O)N(CC(=O)NC2CCCCC2)c2ccccc2)n1 the results were Shiga toxin inh 1.5, SARS PLP yeast 0.3%, Pf growth 96h 48.2%, NS1 function inh -14.6%, CHX counter -2.9 and Pf growth 48h -25.9%.
O=C(Nc1nnc(-c2cc(Cl)ccc2Cl)o1)c1ccco1 was read as SARS PLP yeast -13.3%, Pf growth 96h 27.9% and Pf growth 48h -18.1%.
Screening CCOC(=O)C1=C(COC(=O)/C=C/c2cccc(OC)c2)NC(=O)NC1C (stereo not drawn) returned Shiga toxin inh -1.5, SARS PLP yeast 1.7%, Pf growth 96h 8.3%, NS1 function inh -2.4%, CHX counter 13.9 and Pf growth 48h -0.1%.
`CCc1ccc(S(=O)(=O)NCCc2cn3ccc(C)cc3n2)s1` gave Shiga toxin inh 2.2, SARS PLP yeast 0.0%, Pf growth 96h 30.7%, CHX counter 13.4 and Pf growth 48h -5.9%.
`CC(C)(C)NC(=O)C1CCN(S(=O)(=O)c2ccc(Br)cc2)CC1` gave Shiga toxin inh -3.7, SARS PLP yeast 0.5%, Pf growth 96h -9.6%, NS1 function inh -0.1%, CHX counter -1.6 and Pf growth 48h 9.28µM*.
`O=C(C1CCCN(S(=O)(=O)c2cccc3nsnc23)C1)N1CCN(c2ccccn2)CC1` (stereo not drawn) gave Shiga toxin inh -8.4, SARS PLP yeast -3.5%, Pf growth 96h 67.4%, NS1 function inh -20.5%, CHX counter 12.5 and Pf growth 48h 11.7µM*.
Screening COc1ccc2nc(SCC(=O)N(C)C3CCCCC3)[nH]c2c1 returned SARS PLP yeast -1.3%, Pf growth 96h inconclusive and Pf growth 48h inconclusive.
Screening COc1ccc(/C=C2\SC(=S)N(CC(=O)OCC(=O)Nc3ccc(C)cc3Cl)C2=O)cc1 returned Shiga toxin inh -6.4, SARS PLP yeast -0.5%, Pf growth 96h 7.5%, NS1 function inh 0.2%, CHX counter -1.8 and Pf growth 48h 33.6%.
Screening COc1ccc(-c2cc(-c3ccccc3)nc(NN)n2)cc1OC returned Shiga toxin inh 34.6, SARS PLP yeast 0.6%, Pf growth 96h inconclusive, NS1 function inh inconclusive, CHX counter 16.7* and Pf growth 48h inconclusive.
`COc1ccc(N2C(=O)CCC(C(C)=O)=C2C)cc1` gave Shiga toxin inh -4.7, SARS PLP yeast 0.5%, Pf growth 96h inconclusive, NS1 function inh 10.8%, CHX counter -4.5 and Pf growth 48h 5.5%.
COc1ccc(-c2[nH]nc3c2C(c2ccc(OC(=O)N4CCOCC4)cc2)C(C#N)=C(N)O3)cc1 (stereo not drawn) was read as Shiga toxin inh -4.7, SARS PLP yeast -6.5%, Pf growth 96h 13.1µM*, NS1 function inh -162.5%, CHX counter -2.1 and Pf growth 48h 0.6%.
Screening Cc1cccc(NC(=O)CN2C(=O)N/C(=C/c3ccc(C)o3)C2=O)c1 returned Shiga toxin inh 11.7, SARS PLP yeast 13.0%, Pf growth 96h 26.1%, NS1 function inh 9.0%, CHX counter -1.6 and Pf growth 48h 4.8%.
Screening O=C(NCc1cccnc1)C1CCCN(S(=O)(=O)c2cccc3nsnc23)C1 (stereo not drawn) returned Shiga toxin inh -21.6, SARS PLP yeast 22.3%, Pf growth 96h 10.4µM*, NS1 function inh -2.0%, CHX counter -5.5 and Pf growth 48h -6.0%.
Screening CCN1CCN(c2ccc(S(=O)(=O)N3CCCCC3)cc2NC(=O)COc2ccc(Cl)cc2)CC1 returned Pf growth 96h inconclusive and Pf growth 48h 8.28µM*.
Screening CCOc1ccccc1CNC(=O)Cn1c(=O)oc2ccccc21 returned Shiga toxin inh 22.2, SARS PLP yeast -2.9%, Pf growth 96h -30.8%, NS1 function inh -5.2% and CHX counter -1.9.
Screening CCCCNc1nc2c(-c3ccccc3)nnn2c2ccccc12 returned Shiga toxin inh 6.3, SARS PLP yeast 1.0%, Pf growth 96h -1.7%, NS1 function inh -0.1%, CHX counter 4.1 and Pf growth 48h -5.2%.
For CCN(Cc1nc2ccccc2c(=O)[nH]1)C(=O)COc1ccccc1Cc1ccccc1 the results were SARS PLP yeast -2.9%, Pf growth 96h 8.28µM* and Pf growth 48h inconclusive.
`Cc1ccc(C(=O)N2CCCCC2)cc1S(=O)(=O)N1CCCCCC1` gave Shiga toxin inh -8.7, SARS PLP yeast -3.7%, Pf growth 96h 8.28µM*, NS1 function inh 2.2%, CHX counter 10.6 and Pf growth 48h inconclusive.
OCCN1CCN(CCCN2c3ccccc3C=Cc3ccccc32)CC1 was read as Shiga toxin inh -6.4, Pf growth 96h 6.01µM*, NS1 function inh -12.8%, CHX counter -4.8 and Pf growth 48h 6.75µM*.
Screening COC(=O)[C@H]1[C@H]2C[C@H]3c4[nH]c5ccccc5c4CCN3C[C@H]2CC[C@@H]1O returned Shiga toxin inh -5.8, SARS PLP yeast -7.6%, Pf growth 96h 1.51µM*!, NS1 function inh -3.1%, CHX counter 0.4 and Pf growth 48h -4.5%.
COc1cc(OC)c(C(=O)OCC(=O)Nc2c(C)n(C)n(-c3ccccc3)c2=O)cc1OC was read as SARS PLP yeast 1.0%, Pf growth 96h inconclusive and Pf growth 48h 2.5%.
